Measured values reported in PubChem BioAssay AID652106 (National Center for Advancing Translational Sciences (NCATS), 2013).
Among all 370,000 compounds or so, about 500 (0.14%) were called active. Inconclusive results (about 2%) are left out. This is one part of a sample in which actives are shown more often than they occur. Unmarked numbers belong to inactive results. The call rests on the fitted dose curve; in most records, active means well fitted activation curve with a large enough effect; inconclusive means small, poorly fitted or top-dose-only effect; inactive means no such curve, though single readings can be large or run the other way.

Test: qHTS of alpha-syn Inhibitors; further: nearly all actives have a fitted effect of over 65% in size; on growth rescue (activation): % of control where 0% means no effect
Details: Yeast expressing alpha-synuclein, BacTiter-Glo, 24 h; Potency: growth rescue; series mostly up to 46.1 µM; growth rescue (activation): at the top concentration
How it was run: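 Screening used galactose-induced yeast with toxic alpha-synuclein levels, exposed to compound for 24 hr at 30 deg C. Cell growth, read with BacTiter-Glo luminescence, gave the measured signal.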
Potency means the concentration at half of the fitted maximal effect.

| SMILES | growth rescue (activation) | Potency |
| --- | --- | --- |
| O=C(c1ccc2c(=O)n(Cc3ccco3)c(=S)[nH]c2c1)N1CCCC1 | 29.5% | – |
| OCC(O)C(O)C(O)C(O)C=Nc1ccc(/C=C/c2ccnc3ccccc23)cc1 (stereo not given) | -3.78% | – |
| CCN1CCN(c2nc(Nc3cc(OC)ccc3OC)nc(Nc3cc(OC)ccc3OC)n2)CC1 | 2.29% | – |
| O=C1COc2ccc(-c3csc(-c4ccc(Cl)cc4)n3)cc2N1 | 1.55% | – |
| CN(Cc1ccccc1)c1ccc(/C=C/c2ccnc3ccccc23)cc1 | -32.3% | – |
| CC(C)(C)C1CCC(NC(=O)c2cnn3c2NC(=C2CC2)C=C3C(F)F)CC1 (stereo not given) | -57.4% | – |
| CCN(CC)c1ccc(S(=O)(=O)N2CCOCC2)cc1NC(=O)CSc1cccc[n+]1[O-] | – | 17.8 µM (active) |
| C=C1C=C(C(F)F)n2ncc(C(=O)NCCc3ccccc3OC)c2N1 | 1.42% | – |
| COc1ccc(-c2c(-c3ccc(OC)cc3O)nc(C)nc2C(F)(F)F)cc1 | -5.24% | – |
| Nc1ccc2nn(-c3ccc(Cl)cc3)nc2c1 | -1.77% | – |
| COc1ccc(/C=C/c2ccccn2)cc1OC | 2.19% | – |
| COC(=O)C1=C(C(=O)OC)[C@@H]2N(Cc3ccccc3)c3ccccc3[C@@]23C[C@@H](C(=O)OC)N(S(=O)(=O)c2ccc(C(F)(F)F)cc2)C3=N1 | 1.17% | – |
| CCCCOc1ccc(C(=O)NO)cc1 | 3.36% | – |
| COc1cc2nc(N3CCCN(C)CC3)nc(NC(C)C)c2cc1OC | -1.61% | – |
| COc1ccc(N2C(=O)CS(=O)(=O)C23C(=O)N(Cc2ccc(C)cc2)c2ccccc23)cc1Cl (stereo not given) | 4.45% | – |
| COc1ccc(CCn2c3c(c(=O)[nH]c2=S)CN(C(C)C)CN3)cc1OC | -0.0407% | – |
| Oc1ccc(Br)cc1C1C=C(c2ccc3c(c2)OCO3)NC(c2ccc(Cl)cc2)N1 (stereo not given) | -74.5% | – |
| CNCCCOc1cc2nc(N3CCCN(C)CC3)nc(NC3CCN(C)CC3)c2cc1OC | 9.23% | – |
| COc1ccc(-c2[nH]ncc2CN(C)Cc2c(C)n[nH]c2C)c(OC)c1 | 2.52% | – |
| CCCCCCC1(C)NC(c2ccc3c(c2)OCO3)=CC(c2ccccc2O)N1 (stereo not given) | 5.74% | – |

| SMILES | growth rescue (activation) | Potency |
| --- | --- | --- |
| O=C(CC(=O)c1cccnc1)c1ccccc1 | – | 15.8 µM (active) |
| COc1ccc(C2Nc3ccc(NC(=O)COC(C)=O)cc3C(=O)N2Cc2ccccc2)cc1COc1ccc(NC(C)=O)cc1 (stereo not given) | 9.72% | – |
| CCc1ccccc1NC(=O)c1cnn(-c2ccc(F)cc2)c1C1CCNCC1 | 0.136% | – |
| CCOC(=O)c1ccc(NC2=CC(c3ccc(OCC)cc3)N(c3ccc(C(=O)OCC)cc3)C2=O)cc1 (stereo not given) | 5.01% | – |
| COc1cccc2c1C(=O)c1c(O)c3c(c(O)c1C2=O)CC(O)(C(C)=NNC(=O)c1ccc(Cl)c(Cl)c1)CC3OC1CC(N)C(O)C(C)O1 (stereo not given) | – | 28.2 µM (active) |
| COc1ccc(C(O)c2nc(-c3ccc4c(c3)OCO4)cs2)cc1 (stereo not given) | – | 22.4 µM (active) |
| Cc1ccc(C)c2sc(NC(=O)c3ccc(S(=O)(=O)N4CCCC4)cc3)nc12 | 1.28% | – |
| CCc1ccc(NC(=O)CN2CCSc3ccc(S(=O)(=O)N4CCCC4)cc32)cc1 | -0.525% | – |
| O=C(Nc1ccc([N+](=O)[O-])cc1)c1cnn2c1NC(=C1CC1)C=C2C(F)F | -0.794% | – |
| Nc1ncnc2c1c(I)cn2[C@@H]1C[C@H](N)[C@@H](O)[C@H]1O | 1.75% | – |
| Cc1ccccc1NC(=O)Cn1c(=O)n(Cc2ccco2)c(=O)c2ccc(C(=O)NC3CCCC3)cc21 | -1.91% | – |
| COc1cc2nc(Cl)nc(NC3CC3)c2cc1OC | -3.26% | – |
| Cc1cccc(-c2nnc(SC(C)C(=O)Nc3ccccc3)n2C)c1 (stereo not given) | 2.27% | – |
| c1ccc(Cn2nnc3c(N4CCCCC4)ncnc32)cc1 | -1.05% | – |
| OCc1cnc(SCc2ccc(F)cc2)n1Cc1ccc(F)cc1 | 0.908% | – |
| CCCCCCCNc1ccc(/C=C/c2ccnc3ccccc23)cc1 | -63.8% | – |
| CCC1(C)CC(=O)NC1=O (stereo not given) | -0.966% | – |
| CCOc1ccccc1CNC(=O)Nc1cn(CC(C)C)c(=O)c2ccccc12 | 7.95% | – |
| CCCCC(CCCC)c1ccc(C=Nc2ccc(/C=C/c3ccnc4ccccc34)cc2)cc1 | 6.84% | – |
| CN(C)Cc1cn(-c2ccccc2)nc1-c1ccccc1 | 2% | – |

| SMILES | growth rescue (activation) | Potency |
| --- | --- | --- |
| CCOC(=O)c1c(NC(=O)c2ccc(S(=O)(=O)N3CCCC(C)C3)cc2)sc2c1CCN(C(C)C)C2 (stereo not given) | 11.7% | – |
| Oc1ccc(Cl)cc1C1C=C(c2ccc3c(c2)OCO3)NC(c2c(F)cccc2Cl)N1 (stereo not given) | -5.55% | – |
| CN(C)C1=C2C=CC=CC2/C(=C2/C=Cc3ccccc32)C=C1 (stereo not given) | -15.3% | – |
| O=C(Oc1ccc([N+](=O)[O-])cc1)c1ccc2ccccc2n1 | -0.0122% | – |
| O=C(Nc1ccc(Cl)cc1)c1cnn2c1NC(=C1CC1)C=C2C(F)F | 2.5% | – |
| Cc1cccc(-n2ccnc2SCC(=O)Nc2cc(C(F)(F)F)ccc2Cl)c1 | 0.0737% | – |
| N#Cc1ccc[n+](CC(=O)c2ccc(O)c(O)c2)c1 | -5.45% | – |
| CC(C)CC1C(=O)N(Cc2cn(CC3CCCCC3)nn2)CCS(=O)(=O)N1Cc1ccc(-c2ccc(Cl)cc2)cc1 (stereo not given) | – | 1.58 µM (active) |
| Cc1ccc(-n2c(SCC(=O)c3ccccc3)nc3c([nH]c4ccccc43)c2=O)cc1 | 0.37% | – |
| Cc1nn(-c2ccc(F)cc2)c(-n2cccc2)c1C(=O)N1CCN(c2ccccc2)CC1 | 8.12% | – |
| COc1ccc(CNc2nc(-c3ccc(Cl)cc3)nn2S(=O)(=O)c2ccc(C)cc2)cc1 | 4.81% | – |
| Cc1ccc(-c2nnc3ccc(SCC(N)=O)nn23)cc1 | -0.723% | – |
| Cc1nn(C)c(Oc2ccc(Cl)cc2)c1C=O | -0.273% | – |
| CC(=O)/C(C)=N/O | -8.5% | – |
| CCCCNC(=O)Cn1c(SCc2cccc(Cl)c2)nc2ccncc21 | -2.77% | – |
| C/C=C/NNC(=O)Cc1ccc(OC)cc1 | 0.567% | – |
| O=[N+]([O-])c1cc2ccccc2nc1-c1ccccc1 | 6.61% | – |
| CC1=C(C(=O)Nc2ccccc2Cl)C(c2cccs2)n2ncnc2N1 (stereo not given) | -2.14% | – |
| COc1ccc(OC)c(NC(=O)COC(=O)Cc2ccsc2)c1 | 8.95% | – |
| Cc1c(CCO)sc[n+]1CC(=O)c1ccc2ccccc2c1 | -0.239% | – |
